Source: PubChem BioAssay (National Center for Advancing Translational Sciences (NCATS))
Rows were chosen to be rich in hits. Some 21% of all compounds tested hit in one or more screens of this group.
SARS PLP yeast = qHTS of Yeast-based Assay for SARS-CoV PLP | S. cerevisiae expressing SARS-CoV PLpro, growth rescue | Potency, µM (top dose mostly 32.9 µM), most hits filed as activators | hit rate 0.19% among 330,000; note: nearly all actives have a fitted effect of over 55% in size
Pf growth 96h = Primary qHTS for delayed death inhibitors of the malarial parasite plastid, 96 hour incubation. P. falciparum luciferase reporter growth, 96 h. Potency, µM (doses to about 28.7 µM), most hits filed as inhibitors. hit rate 6.9% among 320,000. AID 504834, 2011; active = well fitted inhibition curve with a large enough effect; inconclusive = small, poorly fitted or top-dose-only effect, or another doubt; inactive = no such curve, though single readings can be large or run the other way
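Infected RBCs, 2% Hct / 0.05% parasitemia final; luciferase-reporter P. falciparum; cpd 96 h, 37 C, 5% CO2; luciferase detection reagent; luminescence.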
NS1 inh = qHTS Assay for Inhibitors of Influenza NS1 Protein Function; hit rate 0.4% among 270,000; Potency, µM (series often up to 46.1 µM); note: actives are rising curves; nearly all actives have a fitted effect of over 50% in size
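In this qHTS, NS1 from influenza A is expressed in budding yeast, where it slows growth. Cells are switched from glucose to 2% galactose medium (pH 6.0, -URA), treated with compound, and growth recovery is read at OD600.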
Pf growth 48h = Primary qHTS for delayed death inhibitors of the malarial parasite plastid, 48 hour incubation; P. falciparum luciferase growth in erythrocytes, 48 h; Potency, µM (series often up to 28.7 µM), hits mostly inhibitors; hit rate 5.9% among 310,000; AID 504832, 2011; active = well fitted inhibition curve with a large enough effect; inconclusive = small, poorly fitted or top-dose-only effect, or another doubt; inactive = no such curve, though single readings can be large or run the other way
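A one-generation exposure of luciferase-tagged malaria parasites in RPMI 1640/Albumax erythrocyte culture, 37 C and 5% CO2. Inhibition is inferred from decreased luminescence after adding detection reagent.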
CHX counter = Cycloheximide Counterscreen for Small Molecule Inhibitors of Shiga Toxin; max response, %; AID 2314, 2010; cell reporter, cycloheximide protein synthesis inhibition counterscreen; hit rate 12% among 300,000; in the data active = max response mostly above about 13%, no sharp cut-off; inactive = mostly below about 14%; note: read at 38.3 µM for the half of the compounds with a filed dose
Shiga toxin inh = A qHTS for Small Molecule Inhibitors of Shiga Toxin | Vero cells, Shiga toxin protein synthesis inhibition reporter | AID 2315, 2010 | hit rate 9.2% among 290,000 | inhibition, % at 38.7 µM; in the data active = inhibition mostly above about 28%, no sharp cut-off; inactive = mostly below about 43%
Hits are given with their value; – = inactive; ? = inconclusive; · = not tested or not shown; + = active, no number; [ ] = dose if it differs, or a comment. Unless noted, calls come from the whole dose curve.

SMILES	SARS PLP yeast	Pf growth 96h	NS1 inh	Pf growth 48h	CHX counter	Shiga toxin inh
COc1ccc(OCCC(=O)OCC(=O)NCCc2ccccc2)cc1	–	–	·	–	–	–
CCCOc1nc2c(c(=O)n(C)c(=O)n2C)n1Cc1cccc2ccccc12	–	·	–	13.1µM	–	–
Cc1c(NC(=O)c2c(N)sc3c2CCCC3)c(=O)n(-c2ccccc2)n1C	–	–	·	–	–	–
Cc1cc(C)nc(SCC(=O)N2CCC(C(N)=O)CC2)n1	–	·	–	–	–	–
CCN(CC)c1ccc(-c2nc3cnccc3n2C)cc1	?	–	–	–	32.6	135.2
COCc1c(C(=O)N2CCc3ccccc32)oc2ccccc12	–	–	–	–	–	69.6
O=C(NCCSCc1ccco1)Nc1cccc(Cl)c1	–	?	–	?	37	40
COc1cccc(C2C(C(=O)c3sc(C)nc3C)=C(O)C(=O)N2CCN(C)C)c1OC (centres undefined)	–	–	8.9µM	–	–	–
COc1cccc(/C=C2/SC(=O)N(C)C2=O)c1OCc1ccc(C(=O)O)cc1	–	–	–	–	–	–
CN(C)S(=O)(=O)c1cccc(-c2nn(-c3ccccc3)cc2/C=C(\C#N)c2nc3ccccc3[nH]2)c1	–	1.5µM	–	2.1µM	–	–
Cc1nnc(SCC(=O)N2c3ccccc3C(C)(c3ccccc3)CC2(C)C)s1 (centres undefined)	–	12µM	–	10µM	–	–
COc1ccc(/C=C(/NC(=O)c2ccccc2)C(=O)N2CCC(C)CC2)cc1	–	–	–	?	–	–
CCCCC1=NN(C(=O)c2cocc2C)C(O)(C(F)(F)F)C1 (centres undefined)	–	–	–	–	20.4	32.3
C/C(=N\Nc1cc(C)nc(-c2ccccc2)n1)c1cccc([N+](=O)[O-])c1	–	0.41µM	–	12µM	–	–
O=C(COc1cccc(-n2cnnn2)c1)Nc1ccccc1	–	?	–	–	–	–
CCOC(=O)c1ccc(NC(=O)CSc2nncn2-c2cccnc2)cc1	–	?	–	–	–	–
Cc1onc(-c2c(F)cccc2Cl)c1C(=O)O/N=C(\N)c1ccc([N+](=O)[O-])o1	–	11.7µM	–	8.28µM	–	36.4
CC12CC3CC(C)(C1)CC(C(=O)NCc1cccnc1)(C3)C2	–	3.7µM	–	–	–	–
COc1ccc(OC)c(C(=O)c2ccc(C(=O)Nc3ccc(NC(C)=O)cc3)cc2)c1	–	–	–	–	–	–
COC(=O)c1ccc(NC(=O)CN(c2ccc(OC)cc2)S(C)(=O)=O)cc1	–	–	–	–	53	63
COCCn1c(=O)[nH]c2cc(C(=O)NCc3ccccc3)ccc2c1=O	–	1.5µM	–	·	–	–
Cn1cccc1-c1nc2ccc(NC(=O)c3ccco3)cc2[nH]1	–	–	–	–	43.7	–
CCN=c1scc(-c2ccc(F)cc2)n1/N=C/c1ccccn1	–	–	·	–	48	82
COc1ccccc1N1C(N)=NC(N)=NC1(C)C	–	–	–	?	–	–
O=C(CN1C(=O)c2ccccc2S1(=O)=O)NCCc1ccc(F)cc1	–	·	·	·	·	·
SMILES	SARS PLP yeast	Pf growth 96h	NS1 inh	Pf growth 48h	CHX counter	Shiga toxin inh
O=C(N/N=C\C=C\c1ccco1)c1cc(-c2ccc3ccccc3c2)n[nH]1	–	–	–	–	24	+
Nc1nc(SCc2ccccc2Cl)ns1	–	–	–	–	17.5	58.3
CCn1c(CNC(=O)C23CC4CC(CC(C4)C2)C3)nnc1SCC(=O)Nc1nnc(C)s1	–	7.4µM	–	·	–	–
Cc1cccc(OCCn2nnc3ccccc32)c1C	–	?	–	–	42	·
CCc1ccc(NC(=O)Cn2cnc3c(=O)n(C)c(=O)n(C)c32)cc1	–	–	·	–	–	–
COc1ccc(-c2cn(-c3ccccc3)c(=S)[nH]2)cc1OC	–	–	–	–[0.00184 µM]	25.2	75.2
COc1ccc(NC(=O)COC(=O)C2CCN(S(=O)(=O)c3cccs3)CC2)cc1OC	–	·	·	·	·	·
CC(CN1CCCC1)OC(=O)c1cccc(F)c1 (centres undefined)	–	?	–	–	–	–
COc1ccc(CSc2ncnc3sccc23)cc1F	–	–	·	–	–	55
Cc1ccc(S[C@@H](CCN2CC[C@H](C)CCC2=O)c2ccccc2)cc1	–	9.3µM	–	?	–	–
CCCc1cc(N2CCN(c3ccccn3)CC2)n2nc(C)c(-c3ccccc3)c2n1	–	?	–	·	–	–
Cc1ccc(S(=O)(=O)N2CCC(=O)N(CCOCc3ccc(F)cc3)CC2)cc1	–	?	–	–	–	–
CN(C)S(=O)(=O)c1ccc(N2CCCC2)c(C(=O)OCC(=O)N2CCN(c3ccccc3)CC2)c1	·	–	·	15µM	·	·
CSc1ncc(C(=O)Nc2ccc(Cl)cc2)c(C)n1	–	–	–	–	–	39.1
Cc1ccc(C2CC(c3ccccc3)=NN2C(=O)CSc2nnc(-c3ccc(Cl)cc3)o2)o1 (centres undefined)	·	–	–	–	–	–
CSc1cccc(NS(=O)(=O)c2cc(Br)cnc2N)c1	–	–	–	–	–	–
Cn1nc(C(=O)OCC(=O)NCCc2ccccc2)c2ccccc2c1=O	–	–	–	?	26.8	–
COc1ccc(-n2cc(C#N)c(=O)[nH]c2=O)cc1	–	–[1.15 µM]	–	?	–	–
CC1=NN(c2ccccc2)C(=O)/C1=C\C=C1/N(C)c2ccccc2C1(C)C	–	?	–	?	–	–
Cc1ccc(C(=O)c2cc3ccccc3o2)cc1C	–	–	–	·	39.0	59.1
Cc1ccc(C)c(C(=O)CSc2nc(N)cc(=O)[nH]2)c1	–	–	–	–	–	–
C=CCOC(=O)C(=O)/C=C/c1csc2ccccc12	–	–	–	–	–	–
O=C(O)CSCCOc1ccc(OCCSCC(=O)O)cc1	–	–	–	–	–	–
O=C(O)[C@@H](O)[C@@H](O)[C@H](O)[C@H](O)CO	·	8.5µM	–	6µM	·	·
COc1cc(/C=C2\SC(=S)N(CCC(=O)Nc3ccc(O)cc3)C2=O)cc(OC)c1OC	–	?	–	–	–	–
Cc1ccc(S(=O)(=O)/N=C2\C=C(Nc3cccc(C(=O)O)c3)C(=O)c3ccccc32)c(C)c1	–	–	–	1.65µM	24.5	63.9
Clc1ccc(CN2CCc3c([nH]c4ccccc34)C2)cc1Cl	–	?	–	?	–	–
COC(=O)c1ccc(COC(=O)C(NC(=O)Cc2ccccc2)C(C)C)cc1 (centres undefined)	–	?	·	–	·	·
CCOC(=O)c1cc2c(ccn2C)n1Cc1ccc(Cl)cc1	–	–	–	–	–	–
Nc1nncn1C(=O)CCc1ccccc1	–	·	–	–	9.3	–
